Each structure is given as a SMILES string. About 9,300 (1.5%) of roughly 640,000 compounds were called active. Cut-off read from the data, not from the text of the source: active = inhibition above about 32%; inactive = the rest. What follows is part of a selection rich in actives, with near analogues and random picks from the rest.

This assay can be described thus: TEAD-YAP interaction inhibition, primary screen, TEAD-YAP interaction inhibitor project, luminescence, HEK-TIYL cells (AID 1259422).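 Note: 0% = median of test compound wells and 100% = reference inhibitor wells.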 The note with it: TEAD-Gal4/YAP UAS-luciferase luminescence, at 9.12 µM, hits give high values.
For orientation: inhibition means the change of the read-out against control, counted positive when it falls. On to `CCOc1ccccc1C(=O)NCc1ccccc1`, for which the inhibition was -14.4% (inactive). As to `Cc1ccc(NC(=O)CN2CCN(c3cccc(Cl)c3)CC2)cc1`, the inhibition was 5.46% (inactive). To `COc1ccc(-c2coc3cc(OCCN4CCOCC4)ccc3c2=O)cc1OC` belongs 33% (active); to `Cc1nc2c(C(=O)NCc3ccc(F)cc3)cnn2c(C)c1Cc1cccc(Cl)c1`, 0.57% (inactive); to `CCN(CC)c1ccc2cc(-c3csc(-c4nc(-c5cc6ccc(N(CC)CC)cc6oc5=O)cs4)n3)c(=O)oc2c1`, 4.64% (inactive).

For the compound `COc1ccc(/C=N/NC(=O)CNc2cccc3ccccc23)cc1Cl`, the inhibition was 8.35% (inactive).

For `COc1ccc(-n2nc3cc(C)c(NC(=O)c4ccccc4I)cc3n2)cc1`, the inhibition was -23.3% (inactive). On to `c1ccc(-n2nnnc2SCc2nc3ccccc3s2)cc1`, for which the inhibition was -47.7% (inactive).

As to `COc1ccc(CNC(=O)CCc2c(C)nc3cc(-c4ccccc4)nn3c2C)cc1`, the inhibition is 2.84% (inactive).

For the compound `CCOc1ccccc1OCC(=O)OCc1ccccc1`, the inhibition was 2.74% (inactive). Next, `O=C(CCc1ccccc1)NCCn1ncc2c(N3CCN(c4ncccn4)CC3)ncnc21`: -1.06% (inactive). On to `Cc1cc(C)nc(NS(=O)(=O)c2ccc(N/C=C\C(=O)c3cccs3)cc2)n1`, for which the inhibition is 49.6% (active). `C=CCn1c(SCC(=O)N2CCCCCC2)nc2scc(-c3ccc(C)o3)c2c1=O`: the inhibition was -7.67% (inactive). For the compound `O=C(CNC1=NCCCCC1)c1ccc(-c2ccccc2)cc1`, the inhibition is -23.5% (inactive). Next, `Cc1sc2nc3n(c(=O)c2c1C)N=C(c1cccs1)CS3`: 50.3% (active); `N#Cc1c(-n2ncnc2-c2ccc3c(c2)OCO3)sc2c1CCCC2`: -2.41% (inactive); `CCOc1ccc(Br)cc1CSC(=N)N`: 55.7% (active).

Consider `c1ccc2nc(-c3nc4ccccc4s3)ccc2c1`, for which the inhibition was 50.1% (active). On to `COc1cc(OC)c(OC)cc1/C=N/NC(=O)c1ccccn1`, for which the inhibition is -43.7% (inactive). To `Cc1nn(CC(=O)NCc2ccccn2)c(=O)c2ccccc12` belongs -1.32% (inactive); to `CN(C)CCNc1ccnc2c(-c3cccc(O)c3)cnn12`, 2.13% (inactive); to `COc1cccc(/C=N/NC(=O)c2cc(O)cc(O)c2)c1O`, 20.7% (inactive).

Regarding `CC(C)c1ccc(CN[C@H]2C[C@H]3C(=O)N[C@H]([C@H](C)O)C(=O)N3C2)cc1`, the inhibition was 1.15% (inactive). Next, `COc1ccc(/C=C/C(=O)NCCOc2ccc(Cl)cc2)cc1OC`: -6.87% (inactive). To `COc1cc(C=O)ccc1OS(=O)(=O)c1ccc(Cl)cc1` belongs -7.3% (inactive); to `Cc1ccc(-c2noc(CCC(=O)N(C)c3ccccc3Cl)n2)cc1`, 13.7% (inactive). Next, `O=C(Cn1cnc2c(nnn2-c2cccc(F)c2)c1=O)N1CCCCC1`: 6.15% (inactive).

As for `Cc1ccnc(NC(c2ccc3cccnc3c2O)c2c(F)cccc2Cl)c1` (configuration not stated), the inhibition was 34.7% (active). Next, `Cc1cc(C)nc(/N=C(/NC(=O)c2ccc(F)cc2)Nc2ccc(F)cc2F)n1`: 2.84% (inactive).

With `CNC(=S)N/N=C/c1cccc(/C=N/NC(=S)NC)c1`, the inhibition is -8.21% (inactive).

As to `Cc1ccc(NC(=O)c2ccccc2Br)cc1C`, the inhibition is -49% (inactive). Next, `c1cncc(CNc2nccc(Nc3ccc(N4CCOCC4)cc3)n2)c1`: 1.72% (inactive). Next, `Cc1ccc(-c2cnn3c(NCc4ccc5c(c4)OCO5)ccnc23)cc1`: -8.18% (inactive); `CCOC(=O)C1CCN(Cn2[nH]c3nc4ccccc4n3c2=S)CC1`: -6.77% (inactive); `COc1ccc(-n2ncc3c(N4CCCC(C)C4)ncnc32)cc1` (configuration not stated): 94.8% (active). Next, `N#Cc1ccccc1OCCCCn1cnc2ccccc21`: 35% (active); `FC(F)(F)c1cccc(N2CCN(CCN3CCOCC3)CC2)c1`: -6.06% (inactive). In the case of `Oc1ccc(CCNc2nc(Nc3ccc(N4CCOCC4)cc3)nc3c2ncn3-c2ccccc2)cc1`, the inhibition was 9.04% (inactive).

As for `COc1ccc(C2CCN(C(=O)C3CCCO3)CC2)cc1` (configuration not stated), the inhibition was -7.42% (inactive). Take `CCOc1ccc(C(=O)NCC(=O)OCC#N)cc1`: the inhibition is 0.54% (inactive). Next, `CCOC(=O)Nc1cc(=O)c2cc(C)ccc2o1`: 41.8% (active). For `CCCCC(=O)NC(c1ccco1)c1ccc2cccnc2c1O` (configuration not stated), the inhibition was 26.7% (inactive). To `CNC(=O)c1cc(F)ccc1Nc1cc(Nc2ccc3c(c2)CCC(=O)N3)ncc1C(F)(F)F` belongs 78.9% (active); to `CCOC(=O)C1CCN(C(=O)/C(=C/c2ccco2)NC(=O)c2ccc(C)c(C)c2)CC1`, 3.59% (inactive). Next, `CC(Oc1cccc2cccnc12)C(=O)NNC(=S)NC(=O)c1cc2ccccc2oc1=O` (configuration not stated): 3.86% (inactive); `Cc1csc(=Nc2ccccc2)n1C1CCCC1`: -5.23% (inactive). For the compound `CCN(CC)C1CCN(C(=O)c2cc(COc3ccc4ncccc4c3)on2)C1` (configuration not stated), the inhibition was 14.7% (inactive). Next, `COc1ccc2c(c1OC)C(=O)N(c1ncn[nH]1)C2`: 3.4% (inactive); `Cc1cc2nnn(C[C@@H](C)NC(=O)Cc3ccccc3)c2cc1C`: -20.1% (inactive); `Cc1ccc(Nc2nc3nonc3nc2NNc2ccccc2)cc1Cl`: -9.84% (inactive). As to `CC(=O)Nc1sc(C)c(C)c1-c1nc2ccccc2s1`, the inhibition is -2.29% (inactive). Take `CCCn1c(NCCO)nc2c1c(=O)n(C)c(=O)n2C`: the inhibition is 15.2% (inactive). Next, `CC(=O)Oc1cccc(C(=O)Nc2ccc(C)c(C)c2)c1`: 62.5% (active); `Cc1cccnc1NC(=S)NC(=O)c1cc2ccccc2o1`: -26.1% (inactive). To `Oc1c(C(c2cccnc2)N2CCOCC2)ccc2cccnc12` (configuration not stated) belongs 29% (inactive); to `COC(=O)/C=C(C(=O)OC)/C(C(=O)OC)=C1\Nc2ccccc2NC1=O`, 8.52% (inactive).

As for `Cc1cc(/C=C2/C(=N)N3C=CSC3=NC2=O)c(C)n1-c1ccc(F)cc1`, the inhibition is 41.3% (active). To `Cc1ccc2[nH]c3c(=O)n(N)cnc3c2c1` belongs -5.24% (inactive).

In the case of `Cc1cc(NCCCn2ccnc2)n2nc(C)c(-c3cccs3)c2n1`, the inhibition is -74.5% (inactive). Next, `c1cnc(Nc2nc(Nc3ccc(N4CCOCC4)cc3)c3ncn(-c4ccsc4)c3n2)nc1`: 51.1% (active). Regarding `CC[n+]1cc(C)ccc1/C=C/c1ccc(N(C)C)cc1`, the inhibition was 86.9% (active). Next, `COc1ccc(CNc2nc(Nc3ccc(OC)cc3)nc3cc(OC)c(OC)cc23)cc1`: 1.6% (inactive); `COC(=O)c1ccc(CSc2cc(N3CCN(c4ccccc4F)CC3)ncn2)o1`: -17.6% (inactive). With `CCOC(=O)N1CCN(C(=O)CC2C(=O)NCCN2Cc2ccccc2C)CC1` (configuration not stated), the inhibition is 4.23% (inactive). Next, `COc1cccc(/C=N/NC(=O)C(C)Nc2ccc(Br)cc2)c1O` (configuration not stated): 23.5% (inactive). To `Cc1ccccc1-n1c(SCC(=O)NNC(=O)c2ccco2)nnc1-c1cccnc1` belongs -12% (inactive); to `COc1ccc(NC(=O)Cc2coc3ccc(C)cc23)cc1`, -3.85% (inactive); to `Cn1c(=O)[nH]c(=O)c2c1nc(N(CCO)Cc1ccccc1)n2Cc1ccccc1Cl`, -2.54% (inactive). With `Cc1nc(NC(=O)c2ccoc2C)sc1C`, the inhibition was -21.2% (inactive).

`CCn1cc(C(=O)N2CCc3c(nc(N4CCC(C)CC4)[nH]c3=O)C2)cn1`: the inhibition is -0.66% (inactive). Next, `CC(=O)Nc1ccc(Nc2nc(-c3ccc(C(N)=O)cc3)nc3nc[nH]c23)cc1`: 5.81% (inactive); `O=C(CCSc1ccccc1)Nc1cccc2ccc(-n3ccnc3)nc12`: -3.58% (inactive). For `COc1ccc(-c2nc(NCc3ccccc3)c3ncn(Cc4ccc(C(F)(F)F)cc4)c3n2)cc1`, the inhibition is 5.78% (inactive). For the compound `CC1=NN(c2ccccc2)C(=O)C1Cl` (configuration not stated), the inhibition is 17% (inactive). To `O=C(Nc1cccc(O)c1)c1ccc(-c2ccccc2)cc1` belongs 83.8% (active); to `CC(C)(C)NC(=O)c1cnn2c(C(F)(F)F)cc(-c3ccc(F)cc3)nc12`, 6.73% (inactive). To `CCOC(=O)N1CCN(C(=O)c2ccc3c(=O)n(Cc4ccccc4Cl)c(=S)[nH]c3c2)CC1` belongs -2.49% (inactive); to `CCCNC(=O)CCCc1nc(-c2ccc(Cl)cc2)no1`, 25.2% (inactive); to `CC(C)C(O)c1ccc2c(c1)CN(Cc1cccc(OCCO)c1)CCO2` (configuration not stated), 1.92% (inactive). `CCC(C)NC(=O)c1ccc(S(=O)(=O)c2ccc(OC)cc2)c([N+](=O)[O-])c1` (configuration not stated): the inhibition is 32.4% (active).

Take `O=C(Cc1ccsc1)N1CCC2(CC1)CC2C(=O)N1CCN(Cc2ccccc2)CC1` (configuration not stated): the inhibition was 7.69% (inactive). Regarding `O=C(Nc1nc(-c2ccc(F)cc2)cs1)c1ccc([N+](=O)[O-])cc1`, the inhibition was 6.37% (inactive). Next, `COc1cccc(NC(=O)Cn2c(=O)c(C(F)(F)F)nc3ccccc32)c1`: 5.63% (inactive); `COc1ccc(C2CC(=O)C3=C(C2)Nc2ccccc2NC3c2cc3c(cc2[N+](=O)[O-])OCO3)cc1` (configuration not stated): -38.4% (inactive); `CN1CCN(c2ncnc3c2c(-c2ccccc2)cn3-c2ccccc2)CC1`: 4.3% (inactive).

Turning to `COc1ccc(-n2nc(C(=O)N3CCN(C)CC3)c3ccccc3c2=O)c(OC)c1`, the inhibition was 3.03% (inactive). To `c1ccc2c(N3CCCCCC3)nc(CN3CCCCC3)nc2c1` belongs 3.64% (inactive). To `Nc1nc(SCC(=O)Nc2ccc3c(c2)C(=O)c2ccccc2C3=O)n[nH]1` belongs -48.4% (inactive).

For `CN1CCN(c2ccc(-c3cc(Nc4ccc(N5CCOCC5)cc4)nc(N)n3)cc2)CC1`, the inhibition was 64.9% (active).

Regarding `COc1ccc(NC(=O)CN2CCN(C)CC2)c(OC)c1`, the inhibition is -0.51% (inactive).

On to `CCOC(=O)N1CCN(S(=O)(=O)c2ccc(C(=O)Nc3ccc(F)cc3F)cc2)CC1`, for which the inhibition is 58.1% (active). Next, `CCOC(=O)C1=C(C)N=c2s/c(=C\c3ccc(-c4ccc([N+](=O)[O-])cc4)o3)c(=O)n2C1c1cccs1` (configuration not stated): 6.56% (inactive).

Values taken from PubChem BioAssay AID1259422 (The Scripps Research Institute Molecular Screening Center, 2018).
